From the antibiotic and cytotoxicity screens of Wong et al. (2023) come the findings set out here.

Screen size: about 39,000 compounds; about 3,300 (8.5%) were called active. The entries come from a sample that favours actives as a whole.

The subject of the test is HepG2. The experiment in a line: cytotoxicity call (relative viability < 0.9). To be noted: 10 µM.
In the case of `COc1ccc(S(=O)(=O)Nc2ccc3c(c2)C(=O)N([C@@H](C)CO)C[C@H](C)[C@H](CN(C)S(=O)(=O)c2ccc(Cl)cc2)OCCCC[C@H](C)O3)cc1`, the cytotoxicity call is “inactive”.
Under `NC(=O)NCC#Cc1ccc2c(c1)[C@]1(C(=O)N2)[C@H](c2ccc(OCCO)cc2)N2[C@H](c3ccccc3)[C@H](c3ccccc3)OC(=O)[C@H]2[C@@H]1C(=O)N1CCCCCCC1` stands “inactive”; under `CC(C)(C)[S@](=O)N1Cc2cc(C(=O)NCc3ccc4c(c3)OCO4)nc(-c3cccc(-c4cccnc4)c3)c2[C@@H]1CCO`, “inactive”; under `C=CCC[C@@H](Cc1ccc(F)cc1)C(=O)OC[C@H]1CCCN1C(=O)[C@H](CC=C)CC(=O)N(CCO)Cc1ccccc1`, “inactive”.
The value for `COc1ccc(-c2coc3cc(O)ccc3c2=O)cc1` was “inactive”; that for `C[C@@H]1CCCCO[C@@H](CN(C)C(=O)Nc2ccc3c(c2)OCO3)[C@H](C)CN([C@@H](C)CO)C(=O)c2cc(NC(=O)CCC(F)(F)F)ccc2O1` was “inactive”; that for `C[C@@H]1CCCCO[C@H](CN(C)Cc2ccc(C(=O)O)cc2)[C@H](C)CN([C@H](C)CO)C(=O)c2cc(NC(=O)Nc3ccc4c(c3)OCO4)ccc2O1` was “inactive”.
In the case of `COc1ccc(NC(=O)N(C)C[C@H]2OCCCC[C@H](C)Oc3ccc(NS(=O)(=O)c4ccc(OC)cc4)cc3C(=O)N([C@H](C)CO)C[C@@H]2C)cc1`, the cytotoxicity call is “inactive”.
Turning to `Cl.N=C(N)NC(=N)NCCc1ccccc1`, the cytotoxicity call is “inactive”.
With `COc1ccc(S(=O)(=O)N(C)C[C@H]2OCCCC[C@@H](C)Oc3ccc(NC(=O)NC4CCCCC4)cc3C(=O)N([C@@H](C)CO)C[C@@H]2C)cc1`, the cytotoxicity call is “active”.
Under `O=C(N[C@@H](c1ccccc1)c1ccc2ccccc2n1)C1CCN(Cc2ccc(Oc3ccccc3)cc2)CC1` stands “inactive”; under `Cc1ncsc1-c1ccc(CNC(=O)[C@@H]2C[C@@H](O)CN2C(=O)[C@H](C(C)C)N2Cc3ccccc3C2=O)cc1`, “inactive”; under `C[N+](C)(C)CCCCNC(=O)[C@@H]1C[C@@H]2C(=O)N[C@@H](CCCC[N+](C)(C)C)C(=O)N2[C@@H]1c1ccc(O)cc1`, “inactive”.
Under `Cc1ccc(S(=O)(=O)N(C)C[C@@H]2OCCCC[C@@H](C)Oc3ccc(NS(=O)(=O)c4ccc(Cl)cc4)cc3C(=O)N([C@@H](C)CO)C[C@@H]2C)cc1` stands “inactive”; under `C[C@@H]1CN([C@@H](C)CO)S(=O)(=O)c2ccc(C#CC(C)(C)O)cc2O[C@@H]1CN(C)C(=O)C1CCCCC1`, “inactive”; under `Cc1ccc(S(=O)(=O)Nc2ccc3c(c2)CC(=O)N([C@@H](C)CO)C[C@@H](C)[C@H](CN(C)Cc2ccc(Oc4ccccc4)cc2)O3)cc1`, “inactive”.
Consider `C[C@@H]1CCCCO[C@H](CN(C)CC2CCCCC2)[C@@H](C)CN([C@H](C)CO)C(=O)c2cc(NC(=O)Cc3ccccc3)ccc2O1`, for which the cytotoxicity call is “inactive”.
Under `C[C@@H]1CCCCO[C@H](CN(C)Cc2ccccc2)[C@@H](C)CN([C@H](C)CO)C(=O)c2cc(NC(=O)Cc3ccccc3)ccc2O1` stands “inactive”; under `C[C@@H]1CCCCO[C@@H](CN(C)Cc2ccc(C(F)(F)F)cc2)[C@H](C)CN([C@H](C)CO)C(=O)c2cc(NC(=O)Nc3ccc(C(F)(F)F)cc3)ccc2O1`, “inactive”; under `Cc1noc(C)c1NC(=O)Nc1ccc2c(c1)C(=O)N([C@@H](C)CO)C[C@H](C)[C@H](CN(C)C(=O)Nc1ccc3c(c1)OCO3)OCCCC[C@H](C)O2`, “inactive”.
The value for `Cc1noc(C)c1NC(=O)N(C)C[C@H]1Oc2c(NS(=O)(=O)c3c(C)noc3C)cccc2C(=O)N([C@@H](C)CO)C[C@H]1C` was “inactive”; that for `[N-]=[N+]=Nc1ccccc1C[C@@]1(C(=O)NCc2ccccc2)N=C(c2ccc(OCCCO)cc2)O[C@@H]1c1ccccc1` was “inactive”; that for `CCCC(=O)Nc1ccc2c(c1)OC[C@@H](C)N(S(=O)(=O)c1cn(C)cn1)C[C@@H](C)[C@H](OC)CN(C)C2=O` was “inactive”.
For the compound `Cc1ccccc1S(=O)(=O)N1C[C@H](O)COC[C@H]2O[C@@H](CC(=O)N3CCC(Cc4ccccc4)CC3)CC[C@@H]21`, the cytotoxicity call is “active”.
The value for `Cc1noc(C)c1S(=O)(=O)Nc1ccc2c(c1)C(=O)N([C@@H](C)CO)C[C@H](C)[C@@H](CN(C)C(=O)Nc1ccc(C(F)(F)F)cc1)OCCCC[C@H](C)O2` was “active”.
Under `C[C@@H]1CN([C@H](C)CO)C(=O)c2cc(NC(=O)Nc3cccc4ccccc34)ccc2O[C@H]1CN(C)Cc1ccc(C(F)(F)F)cc1` stands “inactive”; under `C[C@H]1CCCCO[C@@H](CN(C)S(=O)(=O)c2ccc(Cl)cc2)[C@@H](C)CN([C@@H](C)CO)C(=O)c2cc(NS(=O)(=O)c3ccc(F)cc3)ccc2O1`, “inactive”; under `C[C@@H]1CN([C@H](C)CO)C(=O)c2cc(NC(=O)Nc3ccc(F)cc3)ccc2O[C@H]1CN(C)Cc1ccc(-c2ccccc2)cc1`, “inactive”.
Under `COC(=O)[C@@H](N)CS[C@H]1CCCCO1` stands “inactive”; under `C[C@H](CO)N1C[C@H](C)[C@H](CN(C)C(=O)Nc2cccc3ccccc23)Oc2c(NC(=O)Nc3ccc(F)cc3)cccc2C1=O`, “inactive”; under `C[C@@H]1CN([C@H](C)CO)S(=O)(=O)c2ccc(C#CCN(C)C)cc2O[C@H]1CN(C)C(=O)CN(C)C`, “inactive”.
As for `Cc1ccc2nc(Nc3ccccc3)nc(-c3ccccc3)c2c1`, the cytotoxicity call is “inactive”.
The value for `COc1cccc(S(=O)(=O)N(C)C[C@H]2Oc3ncc(C#CCC(C)C)cc3C(=O)N([C@H](C)CO)C[C@H]2C)c1` was “inactive”; that for `C[C@@H]1CN([C@@H](C)CO)C(=O)CCCn2cc(nn2)CO[C@@H]1CN(C)S(=O)(=O)c1ccc(-n2cccn2)cc1` was “inactive”; that for `C[C@H]1CCCCO[C@H](CN(C)Cc2ccccc2)[C@@H](C)CN([C@@H](C)CO)C(=O)c2cc(NC(=O)NC3CCCCC3)ccc2O1` was “active”.
The value for `COc1ccc(C(=O)Nc2cccc(CN3C(=O)[C@]4(O[C@H](CC(=O)N(CCO)Cc5ccccc5)[C@@H]([Si](C)(C)c5ccc(OC)cc5)[C@@H]4C)c4ccccc43)c2)cc1` was “active”.
The value for `C[C@@H]1CCCCO[C@@H](CN(C)S(C)(=O)=O)[C@H](C)CN([C@@H](C)CO)C(=O)c2cc(NS(=O)(=O)c3ccccc3)ccc2O1` was “inactive”; that for `COc1ccc(S(=O)(=O)N(C)C[C@H]2Oc3ccc(NC(=O)CCC(F)(F)F)cc3CC(=O)N([C@H](C)CO)C[C@@H]2C)cc1` was “inactive”.
Take `Cc1noc(C)c1NC(=O)Nc1ccc2c(c1)C(=O)N([C@@H](C)CO)C[C@H](C)[C@@H](CN(C)C(=O)Cc1ccccc1)OCCCC[C@H](C)O2`: the cytotoxicity call was “inactive”.
The value for `C[C@H]1CCCCO[C@@H](CN(C)Cc2ccc(C(F)(F)F)cc2)[C@@H](C)CN([C@@H](C)CO)C(=O)c2cc(NC(=O)CCCN(C)C)ccc2O1` was “inactive”.
The value for `C[C@@H]1CN([C@H](C)CO)C(=O)c2cc(NC(=O)Nc3ccccc3)ccc2O[C@H]1CN(C)Cc1ccc(Oc2ccccc2)cc1` was “active”; that for `C[C@@H]1CN([C@@H](C)CO)C(=O)c2cccc(NS(=O)(=O)c3ccc(Cl)cc3)c2O[C@@H]1CN(C)C(=O)Nc1ccc(C(F)(F)F)cc1` was “active”; that for `C[C@@H]1CCCCO[C@@H](CN(C)C(=O)Nc2ccc(F)cc2)[C@H](C)CN([C@@H](C)CO)C(=O)c2cc(NC(=O)Nc3ccc(F)cc3)ccc2O1` was “inactive”.
The value for `C[C@H](CO)N1C[C@H](C)[C@@H](CN(C)C(=O)Nc2cccc3ccccc23)OCCCC[C@H](C)Oc2ccc(NS(=O)(=O)c3ccc(F)cc3)cc2C1=O` was “inactive”; that for `CCOC(=O)Nc1nc2ccccc2[nH]1` was “inactive”.
For `O=C1CN(S(=O)(=O)Cc2ccccc2)C[C@@H]2[C@@H](c3ccc(C#Cc4cccc(F)c4)cc3)[C@H](CO)N12`, the cytotoxicity call was “inactive”.
Regarding `C[C@H]1CN([C@@H](C)CO)C(=O)Cc2cc(NC(=O)Nc3ccc(F)cc3)ccc2O[C@H]1CN(C)CC1CCCCC1`, the cytotoxicity call was “active”.
The value for `Cc1cc(Cn2c(=O)n(Cc3cnc(C)s3)c(=O)c3cc(S(=O)(=O)NC4(C)CC4)ccc32)n(C)n1` was “inactive”.
Under `COCC(=O)N1C[C@H](C)[C@H](OC)CN(C)C(=O)c2cc(NC(=O)Nc3cccc(F)c3)ccc2OC[C@@H]1C` stands “inactive”.
Under `O=C(O)CCCN=C1NC(=O)CC(=O)N1` stands “inactive”.
Turning to `COc1ccc(NC(=O)Nc2ccc3c(c2)C(=O)N([C@H](C)CO)C[C@H](C)[C@@H](CN(C)CC2CCCCC2)OCCCC[C@@H](C)O3)cc1`, the cytotoxicity call was “inactive”.
The value for `COc1cccc(NC(=O)N(C)C[C@H]2Oc3cc(C#CC4(O)CCCC4)ccc3S(=O)(=O)N([C@H](C)CO)C[C@@H]2C)c1` was “inactive”; that for `C[C@@H]1CCCCO[C@@H](CN(C)C(=O)Nc2ccc3c(c2)OCO3)[C@@H](C)CN([C@H](C)CO)C(=O)c2cc(NS(=O)(=O)c3ccc(F)cc3)ccc2O1` was “inactive”; that for `C[C@@H]1CN([C@H](C)CO)C(=O)c2cc(NC(=O)Nc3ccc(C(F)(F)F)cc3)ccc2O[C@@H]1CN(C)Cc1ccc(Oc2ccccc2)cc1` was “active”.
The value for `COc1ccc(NC(=O)Nc2ccc3c(c2)C(=O)N([C@H](C)CO)C[C@H](C)[C@H](CN(C)Cc2ccc(C(F)(F)F)cc2)OCCCC[C@H](C)O3)cc1` was “inactive”; that for `CO[C@H]1CN(C)C(=O)c2cc(NC(=O)NC3CCCCC3)ccc2OC[C@H](C)N(CCc2ccccc2)C[C@@H]1C` was “inactive”; that for `CC(C)NC(=O)N(C)C[C@@H]1Oc2c(NC(=O)C3CCCCC3)cccc2C(=O)N([C@H](C)CO)C[C@H]1C` was “inactive”.
Under `C[C@H](CO)N1C[C@H](C)[C@@H](CN(C)C(=O)CN(C)C)Oc2cc(C#Cc3ccc(F)cc3)ccc2S1(=O)=O` stands “inactive”.
For the compound `C[C@H](CO)N1C[C@H](C)[C@H](CN(C)S(C)(=O)=O)Oc2cc(-c3ccccc3F)ccc2S1(=O)=O`, the cytotoxicity call was “inactive”.
Under `C[C@@H]1CCCCO[C@@H](CN(C)Cc2ccc(C(F)(F)F)cc2)[C@H](C)CN([C@@H](C)CO)C(=O)c2cc(NC(=O)Cc3ccccc3)ccc2O1` stands “inactive”.
The value for `C[C@H](CO)N1C[C@H](C)[C@H](CN(C)Cc2ccc(C(F)(F)F)cc2)Oc2ccc(NC(=O)Nc3ccc(C(F)(F)F)cc3)cc2CC1=O` was “active”.
The value for `C[C@@H]1CN([C@H](C)CO)C(=O)c2cc(NC(=O)Nc3ccc(F)cc3)ccc2O[C@@H](C)CCCCO[C@H]1CN(C)Cc1ccc(Cl)c(Cl)c1` was “active”; that for `Cc1ccc(CSc2nnc(CCN)o2)cc1` was “active”; that for `C[C@@H]1CCCCO[C@H](CN(C)Cc2ccc3c(c2)OCO3)[C@@H](C)CN([C@H](C)CO)C(=O)c2cc(NC(=O)c3ccccc3)ccc2O1` was “inactive”.
As for `Cc1ccc(S(=O)(=O)Nc2ccc3c(c2)CC(=O)N([C@@H](C)CO)C[C@@H](C)[C@H](CN(C)S(=O)(=O)c2ccc(F)cc2)O3)cc1`, the cytotoxicity call is “inactive”.
The value for `COc1ccc(NC(=O)Nc2ccc3c(c2)CC(=O)N([C@@H](C)CO)C[C@@H](C)[C@@H](CN(C)CC2CCCCC2)O3)cc1` was “inactive”.
